Assay results: PubChem BioAssay AID2147 (National Center for Advancing Translational Sciences (NCATS), 2009)
Several values for one entry are separate records, joined by “and”; a condition that tells them apart may be missing. Equal values may be shown once. Out of some 230,000 compounds screened, about 3,600 (1.6%) were called active. Another 15% or so got no clear call; they are omitted. The entries come from a sample that favours actives as a whole. Unmarked numbers belong to inactive results. Calls follow the shape of the dose curve; as a rule, active = well fitted inhibition curve with a large enough effect (not every such curve was filed as active); inconclusive = small, poorly fitted or top-dose-only effect, or another doubt; inactive = no such curve, though single readings can be large or run the other way.

Molecular target: Lysine-specific demethylase 4E (Homo sapiens) (UniProt B2RXH2)
Sequence (B2RXH2 1-337 limits assumed): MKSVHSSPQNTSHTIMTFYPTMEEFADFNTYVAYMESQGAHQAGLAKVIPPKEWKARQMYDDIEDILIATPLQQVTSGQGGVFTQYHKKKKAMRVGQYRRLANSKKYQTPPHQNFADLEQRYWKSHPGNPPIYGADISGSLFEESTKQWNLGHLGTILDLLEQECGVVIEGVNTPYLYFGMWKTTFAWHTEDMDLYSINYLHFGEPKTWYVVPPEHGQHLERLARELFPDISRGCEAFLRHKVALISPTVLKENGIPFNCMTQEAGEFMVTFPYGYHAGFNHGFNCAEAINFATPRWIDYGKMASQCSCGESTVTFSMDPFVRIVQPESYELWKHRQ
Assay: qHTS Assay for Inhibitors of Human Jumonji Domain Containing 2E (JMJD2E)
Conditions: JMJD2E catalytic domain, FDH-coupled NADH fluorescence (FDH is formaldehyde dehydrogenase); series mostly up to 57.1 µM; activity change, negative = inhibition: at the top concentration
Also: nearly all actives have a fitted effect of over 50% in size.
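For activity change, negative = inhibition in this document: 0% = wells with enzyme and -100% = buffer wells without enzyme.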
Potency is read from the fitted curve at half-maximal effect.

Compound | activity change, negative = inhibition | Potency
CS(=O)(=O)c1sc(C(=O)NC(=S)Nc2ccc(OC(F)(F)F)cc2)c2c1C=CCC2 | -6.61% | –
CC(C)C[C@@H](CC(=O)N[C@@H](CCC(=O)O)CC(=O)O)NC(=O)[C@@H]1CCCC[C@H]1NC(=O)C[C@@H](NC(=O)C[C@H](CO)NC(=O)[C@@H]1CCCC[C@H]1N)C(C)C | 6.67% | –
O=C(NCCOCc1ccc(Cl)cc1)c1ncn[nH]1 | 3.54% | –
C[C@@H]1O[C@@H](OC[C@H]2O[C@@H](Oc3c(-c4cccc(O)c4O)oc4cc(O)cc(O)c4c3=O)[C@H](O)[C@@H](O)[C@@H]2O)[C@H](O)[C@H](O)[C@H]1O | – | 7.08 µM (active)
COCCNc1nc(-c2ccccc2)nc2c1oc1ccccc12 | -8.99% | –
COc1ccc(CCNC(=O)C(Sc2ccccn2)c2ccccc2)cc1OC (stereo unspecified) | -33.4% | –
O=[N+]([O-])c1cc(Cl)cc(/C=N/NC(=S)Nc2cc(S(=O)(=O)N3CCOCC3)ccc2Cl)c1O | – | 8.91 µM (active)
Cc1ccnc(-n2sc3ccccc3c2=O)n1 | – | 12.6 µM (active)
O=C1CCC(=O)N(O)CCCCCNC(=O)CCC(=O)N(O)CCCCCNC(=O)CCC(=O)N(O)CCCCCN1 | – | 7.94 µM (active)
CCNc1nc(NCC)nc(N/N=C/c2ccc(O)c(OC)c2)n1 | -5.62% | –
CC(C)OCCCNC(=O)c1ccc(C2SCC(=O)N2Cc2ccco2)cc1 (stereo unspecified) | -12.8% | –
O=c1[nH]c(CSc2ccccc2)nc2c1oc1ccccc12 | -0.198% | –
Nc1nc(Nc2ccccc2)nc(NCCO)c1[N+](=O)[O-] | 0.417% | –
Oc1cc(O)c2c(c1)OC(c1ccc(O)c(O)c1)C(O)C2 (stereo unspecified) | – | 11.2 µM (active)
Oc1ccc2ccccc2c1N=Nc1nccs1 | – | 28.2 µM (active)
Nc1nc(Sc2ncccc2[N+](=O)[O-])n[nH]1 | 2.63% | –
Cc1cccc(-n2cc(CN3CCN(C(=O)c4ncn[nH]4)CC3)c(-c3cccc(F)c3)n2)c1 | 8.66% | –
CCOC(=O)N1CCN(C(=O)CSc2ccc(Cl)cc2)CC1 | -1.41% | –
OCCC1CN(Cc2ccc(Oc3ncccn3)cc2)CCN1CCc1ccccc1 (stereo unspecified) | -5.89% | –
O=C(Nc1n[nH]c(C(F)(F)F)n1)c1cccs1 | – | inactive
COC(=O)C1=C(N)Oc2cc(C)[nH]c(=O)c2C1c1ccc(Cl)cc1 (stereo unspecified) | 8.59% | –
CC(=O)Nc1ccc(NC(=O)CSc2ncnc3c2cnn3Cc2ccccc2)cc1 | 0.598% | –
Cc1nc2ccccc2n1CC(=O)N/N=C/c1cccnc1 | -7.57% | –

Compound | activity change, negative = inhibition | Potency
O=c1cnnc(Nc2ccccc2)[nH]1 | 3.57% | –
Cc1noc(C)c1-c1nc(CSc2ccc(Cl)cc2)no1 | -5.99% | –
Cc1nc(N)sc1N=Nc1c(C)n(C)n(-c2ccccc2)c1=O | -9.39% | –
CC(C)(C)C(=O)OCc1nc(-c2ccc(O)c(O)c2)cs1 | – | 12.6 µM (active)
Cc1cc(N2CCN(c3ccccc3)CC2)nc(N2CCOCC2)n1 | 3.11% | –
O=c1[nH]c2cccnc2n1-c1ccc([N+](=O)[O-])cc1 | – | inactive
O=C(Nc1ccc(Cl)cc1)Nc1ccc(C(=O)N2CCOCC2)cc1 | 4.19% | –
CCCN1C(=O)C(Cc2nc3ccccc3c(=O)n2-c2ccccc2)c2cc(C)ccc21 (stereo unspecified) | -3.33% | –
Cc1c(C)c(C)c2[nH]c(=S)[nH]c2c1C | 5.54% | –
COc1cccc([C@@H]2Oc3ccc(Br)cc3C(=O)[C@H]2OC(=O)NCCc2ccc(OC)c(OC)c2)c1 | – | 14.1 µM (active)
CC(C)C[C@H](CO)Nc1nc(N(C)c2cccc(Cl)c2)c2ncn(C(C)C)c2n1 | 2.12% | –
O=C(c1cccnc1)N(c1cc2sc(=O)oc2c2ccccc12)S(=O)(=O)c1ccccc1 | – | 14.1 µM (active)
CCC(C)c1ccc(O)c(/C=N/O)c1 (stereo unspecified) | -5.09% | –
CSc1n[nH]c(=S)n1N | – | 31.6 µM (active)
O=C1/C(=C/c2cccs2)SC(=S)N1C1CCS(=O)(=O)C1 (stereo unspecified) | 1.93% | –
Oc1c(C(c2ccccn2)N2CCOCC2)ccc2cccnc12 (stereo unspecified) | -10.2% | –
CCN(CC)CCCN=C(N)N | 6.35% | –
CC(=O)c1ccc2c(c1)OCCOCCOc1ccc(C(C)=O)cc1OCCOCCO2 | -0.13% | –
Cc1nc(C(=O)N2CCCC(C(=O)c3ccc(Cl)cc3)C2)cs1 (stereo unspecified) | 10.1% | –
CCN(CC)CCN1C(=O)C(=O)/C(=C(/O)c2ccccc2)C1c1ccccc1F (stereo unspecified) | -9.65% | –
Nn1c(SCc2ccccc2)nnc1C1CCCCC1 | -0.349% | –
COc1ccc(N2CCN(Cc3nnc(-c4ccccc4)o3)CC2)cc1 | 3.96% | –
Cc1nc2cccnc2nc1C | 1.81% | –

Compound | activity change, negative = inhibition | Potency
N/C(=N\OC(=O)Nc1ccccc1)c1ccno1 | -3.04% | –
COc1ccc(N=C(C)c2sc3ccccc3c2O)cc1 | -1.68% | –
CCC/C(C)=N\Nc1nc2c(c(=O)n(C)c(=O)n2C)n1C | -5.67% | –
CN(C)C(=O)c1nc2ccc(Cl)cn2c1CNCc1cccc(OC(F)(F)F)c1 | -3.13% | –
CCOC(=O)COc1cc(O)c2c(=O)cc(-c3ccccc3)oc2c1 | -17.6% | –
S=c1nc2ccccc2c2nc(-c3cccnc3)[nH]n12 | -7.81% | –
COc1ccc(NS(=O)(=O)c2ccc(O)c(C(=O)OCC(=O)NC3CCCCC3)c2)cc1 | -4.29% | –
C/C(=C\c1ccco1)CN1CCC(N2CCC(C(=O)N3CCOCC3)CC2)CC1 | 0.474% | –
COc1ccc(N(Cc2ccccc2)S(=O)(=O)c2cccc(C(=O)O)c2)cc1 | -0.26% | –
O=C(CS(=O)(=O)c1ccc(C(F)(F)F)cn1)NNC(=O)c1ccccc1 | 3.69% | –
CCn1c(SCC(=O)N/N=C/c2ccncc2)nc2ccccc21 | 3.37% | –
O=C1CSC(=S)N1/N=C/c1ccc(O)c([N+](=O)[O-])c1 | -16.3% | –
O=C1CCN(C(=S)NCCc2ccccc2)CC1 | 2.72% | –
CN(C)c1cc(-c2ccc(F)cc2)oc(=O)c1Cl | 1.02% | –
CCN1/C(=C/c2ccc3ccc(C)cc3[n+]2CC)Sc2ccccc21 | -7.04% | –
OCCC1CN(Cc2cnc(-c3ccccc3)s2)CCN1CCc1ccccc1 (stereo unspecified) | -7.27% | –
Cc1ccc(C)c(SCc2nc3sc(C(=O)O)c(C)c3c(=O)[nH]2)c1 | -5.22% | –
Nc1ccccc1SCc1cc([N+](=O)[O-])cc2c1OCOC2 | -7.45% | –
CCC1=C(C(=O)OC)C(c2cc(OC)ccc2OC)C(C#N)=C(N)O1 (stereo unspecified) | -0.399% | –
Cc1coc(C)c1C(=O)CC1(O)C(=O)N(C)c2ccc(Cl)cc21 (stereo unspecified) | -3.58% | –
O=C(CCS(=O)(=O)c1ccccc1Cl)Nc1ccc(S(=O)(=O)Nc2ncccn2)cc1 | -0.745% | –
S=c1[nH]nc(Nc2ccccc2)s1 | – | 17.8 µM (active)
COc1ccc(C2C(C#N)=C(N)Oc3cc(N)ccc32)cc1OC (stereo unspecified) | – | 12.6 µM (active)

Compound | activity change, negative = inhibition | Potency
O=c1nc2s/c(=C\c3ccco3)c(=O)n2nc1Cc1ccccc1 | – | 15.8 µM (active)
CCn1cc(CN2CCCC(CNS(=O)(=O)Cc3ccccc3)C2)cn1 (stereo unspecified) | -1.97% | –
Cc1onc(C(=O)NN)c1-c1csc(COc2ccccc2)n1 | 33.8% | –
O=C(N/N=C\c1cc(Br)c(Br)o1)C1COc2ccccc2O1 (stereo unspecified) | -26.6% | –
Cc1ccnc(Nc2nc3ccccc3s2)n1 | 1.18% | –
O=c1c(O)c(Br)ccc2c(Br)c(O)c(O)c(O)c12 | – | 7.08 µM (active)
Nc1ccccc1Sc1ccc(C(F)(F)F)cc1[N+](=O)[O-] | -29.3% | –
NC(=O)COc1ccc2c3c(c(=O)oc2c1)CCCCC3 | 3.79% | –
Cc1ccccc1Nc1nnc(C)c(=O)[nH]1 | 2.79% | –
CC1(OC(=O)CCc2ccccc2)C(=O)C=C2C=C(c3ccc(C#N)cc3)N(CCc3ccccn3)C=C2C1=O (stereo unspecified) | -1.14% [at 11.4 µM] | –
CCCC(=O)N1c2ccc(-c3csc(N)n3)cc2CC1C (stereo unspecified) | -25.3% | –
Cc1nnc(N/N=C/c2cccs2)[nH]c1=O | -7.79% | –
O=c1[nH]c(=S)[nH]c2[nH]c(=S)[nH]c12 | – | 28.2 µM (active)
c1ccc(Nc2n[nH]nc2-c2ccccc2)cc1 | -1.65% | –
O=C(c1cc(COc2c(F)cccc2F)on1)N1CCSCC1 | 4.11% | –
CCCCc1nc2ccccc2c(=O)n1NC(=O)c1c(O)c2cccc3c2n(c1=O)CC3 | 12.9% | –
Cc1ccc(C(=O)NCC(=O)OCC(=O)Nc2cccc(S(=O)(=O)N3CCCC3)c2)cc1C | 2.45% | –
COC(=O)C1=C(C)OC(N)=C(C#N)C1c1cc(OC)ccc1OC (stereo unspecified) | 2.33% | –
CCN(CC)S(=O)(=O)c1ccc(N2CCOCC2)c(NC(=O)C2COc3ccccc3O2)c1 (stereo unspecified) | -5.42% | –
O=C(NNC(=S)NC(=O)c1cn(-c2ccccc2)nc1-c1ccccc1)c1ccncc1 | – | 14.1 µM (active)
Cc1cc(C)nc(S/C=C/C(=O)c2ccccc2)n1 | 10% | –
CC1CC(C)(C)n2c(O)c(N=NC(N)=S)c3cccc1c32 (stereo unspecified) | 8.14% | –
COc1ccc(OC)c(-n2c(-c3ccn[nH]3)n[nH]c2=S)c1 | 3.77% | –

Compound | activity change, negative = inhibition | Potency
CC(C)CCNC(=O)C1CCC(CNc2c(N3CCC(C)CC3)c(=O)c2=O)CC1 (stereo unspecified) | 1.04% | –
Fc1ccc(N2CCN(Cc3cnc(Oc4ccc(Br)cc4)s3)CC2)cc1 | -5.18% | –
C=CCN(C(=O)Nc1ccc2c(c1)nc(C)n2C)c1ccccc1 | 1.69% | –
O=C(NCc1nnc(SCC(=O)N2CCC(Cc3ccccc3)CC2)o1)c1ccco1 | 6.12% | –
CCOc1ccccc1/C=c1\sc2nc(-c3ccco3)nn2c1=O | 4.2% | –
O=C(CCN1CCCCC1)N=Nc1c(O)[nH]c2ccccc12 | 4.17% | –
CCCN(C/C=C\I)[C@@H]1CCc2cccc(O)c2C1 | – | 28.2 µM (active)
CNCC(O)c1ccc(O)c(O)c1 (stereo unspecified) | – | 20 µM (active) and 14.1 µM (active)
Cc1ccc(-c2nc(-c3cccnc3)sc2CC(=O)Nc2ccc(C)c(Cl)c2)cc1 | – | 15.8 µM (active)
COc1ccc(OC)c(Nc2nc(-c3ccc(O)c(O)c3)cs2)c1 | – | 28.2 µM (active)
Cc1ccc(OCc2n[nH]c(=S)n2-c2ccc(C)cc2)cc1 | -3.16% | –
CN1CCN(Cc2c(O)ccc3c2oc(=O)c2ccccc23)CC1 | -8.15% | –
Cc1cc(=O)n2c3c(cccc13)CCC2 | -18.6% | –
CC(C)(C)NCC(O)COc1cccc2[nH]c(=O)[nH]c12 (stereo unspecified) | 0.739% | –
Cc1ccnc(SCC(N)=O)n1 | 0.789% | –
COc1ccc(CN2C(=O)C(C)S/C2=N/N=C/c2ccco2)cc1 (stereo unspecified) | 8.02% | –
Cc1cc(OCCCCOc2ccc(C#N)cc2)ccc1[N+](=O)[O-] | -10.5% | –
CC1OC(OCC2OC(Oc3c(-c4ccc(O)c(O)c4)oc4cc(O)cc(O)c4c3=O)C(O)C(O)C2O)[C@@H](O)C(O)C1O (stereo partly specified) | – | 7.08 µM (active)
CCOC(=O)N1CCN(C(c2cccnc2)c2ccc3cccnc3c2O)CC1 (stereo unspecified) | – | 14.1 µM (active)
